Compounds without any hit were thinned out: in the full panel of roughly 83,000, 20% have a hit.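 For each line, cells grew in 96-well plates with the test compound present at a single concentration for 48 hours.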 A number with no mark means an inactive call. Active and inactive are the calls of the source. How the source made its calls: active means growth percent below 10; inactive means the rest.
These compounds were tested on HL-60(TB) leukemia (assay: NCI-60 one-dose screen, 48 h (100 = growth as untreated, 0 = no growth, -100 = all killed)). Conditions: 10 µM unless noted.

Row | Structure (SMILES) | growth
1 | COc1ccc(C(=O)CSc2nnc(-c3c[nH]c4ccccc34)n2-c2ccccc2)cc1 | 81.3%
2 | COc1ccccc1-n1cc(C#N)c(N)c1C(=O)c1ccc(Cl)cc1Cl | 1.26% (active)
3 | CCOC(=O)C1=C(N)N(c2ccccc2)C2=C(C(=O)CC(C)(C)C2)C1c1ccccc1OC (stereo not drawn) | 99.2%
4 | CO[C@@H]1CSS[C@H]1Cn1nc(-c2ccc(Oc3ccccc3)cc2)c2c(N)ncnc21 | 25.8%
5 | CC(=O)c1cccc(NC(=O)CCC(=O)NS(=O)(=O)c2ccc(C)cc2)c1 | 107%
6 | O=C(CNc1nc(-c2ccccc2)cs1)Nc1ccccc1 | -30.5% (active)
7 | CN1CCN(C(=O)Oc2cc3c(c4ccccc24)[C@H](CCl)CN3C(=O)c2cc3cc(OCCCN4CCC4)ccc3[nH]2)[C@H]2CSSC[C@H]21 | -22.8% (active)
8 | COc1cc(/C=C/C(=O)c2ccc(F)cc2)ccc1Oc1nc(Nc2ccc(F)cc2)nc(N(C)C)n1 | 61.3%
9 | N#Cc1c(NC(=O)c2ccc(C(F)(F)F)cc2)sc2c1CCC(O)=C2 | 6.28% (active)
10 | COc1ccc(C=CC(=O)c2ccc(-n3c(C)nc4c(cnn4-c4ccccc4)c3=O)cc2)cc1 | 44.7%
11 | COc1ccc(/C=C/C(=O)c2ccc(S(=O)(=O)NCCNc3nc(N(C)C)nc(N4CCOCC4)n3)cc2)cc1 | 67.1%
12 | O=C(c1ccc(O)cc1)C1[C@H](c2ccc(Cl)cc2)[C@@H](c2ccccc2)NC12C(=O)Nc1ccccc12 (stereo partly drawn) | -33.3% (active)
13 | O=C(N=Nc1c(O)[nH]c2ccc(Cl)cc12)c1ccc2nc(-c3ccccc3)[nH]c2c1 | 72.5%

From PubChem BioAssay (NCI)
